From PubChem
tim23-1 inh: growth inhibitors of tim23-1 mutant yeast, primary screen, luminescence, uHTS; inhibition, % at 20 µM; AID 463212, 2010; 1.3% of 330,000 active; S. cerevisiae tim23-1 growth, BacTiter-Glo luminescence, 24 h;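 active means growth inhibition of the mutant yeast at or above 50%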;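 further: temperature-sensitive mutant grown at 25 °C; plate controls were DMSO-treated mutant yeast for no effect and medium wells lacking yeast for full effect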
NLRP3 yeast inh: NALP3 inflammasome inhibitors in reconstituted yeast, primary screen, luminescence, uHTS. Yeast reconstituted NLRP3/ASC/caspase-1, beta-gal luminescence, 24 h. inhibition, % at 10 µM. 0.39% of 330,000 active. AID 2825, 2010;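 active means inhibition of 50% or more; inactive means inhibition below 50%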;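 further: plate controls were induced DMSO wells for no effect and uninduced yeast grown without galactose for full effect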
tim10-1 inh: growth inhibitors of tim10-1 mutant yeast, primary screen, luminescence, uHTS; S. cerevisiae tim10-1 ts strain growth, BacTiter-Glo, 24 h; inhibition, % at 20 µM; 2.2% of 330,000 active; AID 463190, 2010;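 active means inhibition of at least 40%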;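 further: mutant grown at 25 °C; 0% = DMSO wells with yeast and 100% = wells holding no yeast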
TIM10 inh: growth inhibitors of isogenic TIM10 control yeast, primary screen, counter-screen for tim10-1 yeast inhibitor project, luminescence, uHTS | AID 463195, 2010 | inhibition, % at 10 µM | 1.4% of 330,000 active | S. cerevisiae TIM10 strain growth, BacTiter-Glo luminescence, 24 h;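 active means inhibition of 40% or more at the single tested concentration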;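 further: wild-type TIM10 isogenic control strain grown at permissive 25 °C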
NALP1 yeast inh: NALP1 inflammasome inhibitors in reconstituted yeast, colorimetric, S. cerevisiae, triplicate retest; S. cerevisiae NALP1/ASC/caspase-1 growth, X-gal OD620, 72 h; inhibition, % at 10 µM; 0.61% of 280,000 active; in the data active means inhibition mostly above about 24%, no sharp cut-off; inactive means mostly below about 32%
tim10-1 conf: growth inhibitors of tim10-1 mutant yeast, confirmation, single concentration, luminescence, S. cerevisiae; shares compounds with tim10-1 inh; S. cerevisiae tim10-1 ts strain growth, BacTiter-Glo, 24 h; inhibition, % at 20 µM; 56% of 7,400 active;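 active means inhibition of yeast growth at or above a set limit in either of two repeat tests at 20 µM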;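 further: tim10-1 mutant grown at permissive 25 °C to find synthetic lethal compounds; 0% = DMSO yeast wells and 100% = medium wells without yeast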
TIM10 conf: growth inhibitors of wild-type TIM10 yeast, confirmation, counter-screen for tim10-1 synthetic lethality project, single concentration, luminescence, S. cerevisiae. shares compounds with TIM10 inh. S. cerevisiae tim10 strain growth, BacTiter-Glo luminescence, 24 h. inhibition, % at 10 µM. 63% of 4,600 active;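 active means inhibition of yeast growth at or above a set limit in either of two replicates at 10 µM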;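 further: this counterscreen used the strain with wild-type TIM10; 0% = yeast with DMSO and 100% = medium wells lacking yeast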
tim23-1 confirm: tim23-1 mutant yeast growth inhibitors, confirmation, luminescence, single concentration; shares compounds with tim23-1 inh; S. cerevisiae tim23-1 growth, BacTiter-Glo luminescence, 24 h; inhibition, % at 20 µM; 83% of 4,400 active;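 active means inhibition above about 39% in either of two replicate wells at 20 µM, limit read from the data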;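 further: temperature-sensitive tim23-1 mutant grown at 25 °C; 0% = DMSO wells with yeast and 100% = medium wells without yeast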
Starred values were filed as active, the others as inactive; . = no result shown. This is a sample that favours compounds with a hit; in the whole collection about 4% have one here.

SMILES	tim23-1 inh	NLRP3 yeast inh	tim10-1 inh	TIM10 inh	NALP1 yeast inh	tim23-1 confirm	others
CC(=O)OC1N=C(c2ccccc2Cl)c2cc(Br)ccc2N(C)C1=O (stereo not drawn)	7	5	12	10	.	.
COc1ccccc1CCNC1CCC(C(C)(C)C)CC1 (stereo not drawn)	-7	17	23	-5	24	.
O=Cc1cn(Cc2cccc(F)c2)c2ccccc12	15	33	12	-8	26	.
O=Cc1cn(Cc2ccc(Br)cc2)c2ccccc12	59*	39	27	24	18	39
N/C(=N\[N+](=O)[O-])N1CCN(C(=O)Oc2ccccc2)CC1	15	20	0	9	8	.
O=C(CCc1ccccc1)N1C[C@H]2C[C@@H](C1)c1cccc(=O)n1C2	7	-1	16	6	3	.
COc1ccccc1-n1c(-c2ccccc2)nc2ccccc2c1=O	25	-11	10	-4	5	.
COC(=O)C1=C(c2ccccc2)C[C@@H]2CC[C@H]1N2C(=O)N1CCC(C)CC1	38	13	25	12	.	.
CCC(C)(C)n1nnnc1C(c1cccs1)N1CC=C(c2ccc(F)cc2)CC1 (stereo not drawn)	57*	9	21	39	-14	52*
O=c1c2ccccc2nc(/C=C/c2ccccc2O)n1-c1ccccc1O	9	22	24	5	0	.
C=CCN1C(=O)/C(=C/c2ccc(Br)s2)C(=O)NC1=S	56*	13	21	17	11	72*
Cn1cnc(CCN)c1	3	7	22	40*	.	.	TIM10 conf=23
CCCOP(=O)(OCCC)C(NC(=O)c1ccccc1)=C(Cl)Cl	22	14	22	-5	29	.
NC(N)=N/N=C/c1ccc(N(c2ccccc2)c2ccccc2)cc1	71*	26	-27	22	26	27*
CCc1ccc(-c2nn(Cc3ccccc3)cc2C=O)cc1	54*	35	33	30	-13	58*
COc1cccc(C2CC3C(=O)C=CC2N3Cc2ccccc2)c1 (stereo not drawn)	55*	26	38	40	69*	47*
O=c1c2ccccc2nc(/C=C/c2ccccc2F)n1-c1ccccc1O	54*	11	30	33	8	48*
CCCCCCCCc1ccc(O)cc1	51*	15	17	-2	.	40*
COc1cc(/C=C/[N+](=O)[O-])ccc1OC(=O)c1cccnc1	85*	42	-63	34	17	-25
CCCCCCCCn1sccc1=O	65*	8	-129	54*	.	-92	TIM10 conf=58*
C[C@]12CC[C@@H](O)CC1=CCC1C2CC[C@@]2(C)C1CC[C@@H]2N (stereo partly drawn)	10	43	1	3	.	.
O=c1[nH]c(O)c(/C=C2/C=CC(c3cc(Cl)ccc3Cl)=N2)c(=O)[nH]1	54*	0	32	52*	.	59*	TIM10 conf=52*
N#Cc1ccccc1Cn1cc(C(=O)c2cccs2)c2ccccc21	61*	2	8	22	7	13
N#CC(C#N)=C(C#N)c1ccc(Nc2ccccc2)cc1	57*	8	16	-21	-11	20
CCOC(=O)C1(CCc2ccccc2)CCN(Cc2cccc3cnccc23)CC1	7	14	20	-10	9	.
SMILES	tim23-1 inh	NLRP3 yeast inh	tim10-1 inh	TIM10 inh	NALP1 yeast inh	tim23-1 confirm	others
CCN1C(=O)/C(=C\c2ccc([N+](=O)[O-])s2)C(=O)NC1=S	.	.	.	.	-3	.
Cc1cc(C=C2C(=O)NC(=S)NC2=O)c(C)n1C1CCCC1	55*	20	38	46*	28	55*	TIM10 conf=45*
C[N+](C)(C)CCc1ccc(O)cc1	-16	5	-10	0	-14	.
CCOC(=O)c1ccc(N2C(=O)CC(N3CCC(C#N)(c4ccccc4)CC3)C2=O)cc1 (stereo not drawn)	42	7	38	42*	8	.	TIM10 conf=33*
CN(C)C(=O)O/N=C(\N)COc1ccc(C(C)(C)C)cc1	59*	6	14	73*	14	54*	TIM10 conf=81*
CC1=Nc2ccccc2/C1=C/c1c(O)[nH]c(=O)[nH]c1=O	2	12	-11	0	1	.
O=c1cccc2n1CC1CC2CN(c2ncnc3c2cnn3-c2ccc(Cl)cc2)C1 (stereo not drawn)	35	0	40	44*	0	.	TIM10 conf=10
CC(C)(C)c1ccc(O)c(N=Cc2c(O)ccc3ccccc23)c1	51*	25	14	37	-16	54*
O=Cc1cn(Cc2c(F)cccc2Cl)nc1-c1ccccc1	55*	35	39	39	.	40*
CCOC(=O)C(O)(c1ccc(N(C)C(=O)COc2ccccc2)cc1)C(F)(F)F (stereo not drawn)	14	11	18	-2	.	.
Cc1cccc(N=Nc2ccc(N(C)C)cc2)c1	6	45	8	-3	24	.
COC1=CCC2([N+](=O)[O-])CN(C)CC1([N+](=O)[O-])C2 (stereo not drawn)	-1	-6	16	5	23	.
Cc1ccc2cc(C=C(C#N)C#N)c(Cl)nc2c1	80*	14	48*	46*	22	76*	tim10-1 conf=31*;TIM10 conf=-8
COC(=O)C1=C(c2ccc3ccccc3c2)C[C@@H]2CC[C@H]1N2C(=O)N1CCCCC1	29	16	3	17	.	.
COCCO[C@H]1CC[C@@]2(C)C(=CCC3C2CC[C@@]2(C)C3CC[C@]2(C)O)C1 (stereo partly drawn)	35	41	12	9	.	.
O=C1CC(=O)N(c2ccccc2)C(=O)N1c1ccccc1	0	12	-9	7	11	.
CCC(=NCc1ccco1)c1c(O)n(C2CCCCC2)c(=O)[nH]c1=O	42	6	34	40*	3	.	TIM10 conf=24
CNc1ccc2oc(C[C@H]3O[C@@]4(CC[C@H]3C)O[C@H]([C@H](C)C(=O)c3ccc[nH]3)[C@H](C)C[C@H]4C)nc2c1C(=O)O	54*	22	56*	-20	-3	37	tim10-1 conf=29
NS(=O)(=O)c1ccc(N=Cc2c(O)n(C3CCCCC3)c(=O)n(C3CCCCC3)c2=O)cc1	52*	15	24	32	11	46*
OC1(c2ccccc2F)CC2CCC(C1)N2CCN1CCOCC1 (stereo not drawn)	16	6	9	8	4	.
COc1ccc(-c2nn(CCC#N)cc2C(=O)NCc2ccccc2)cc1OC	-16	8	-10	-6	15	.
